Test results reported in PubChem BioAssay AID1159580 (chemical genetic matrix, 2015).
Hit rate of the full screen: of about 5,500 compounds, about 2,000 (36%) were called active. Not shown: some 18% with an inconclusive outcome. Rule as the data show it: active = normalized growth mostly below about 0.91 (no sharp cut-off); inconclusive = no clear call, values can overlap the other calls; inactive = mostly above about 0.92. Some of the results follow.

Test: chemical genetic growth profiling, strain panel (AID 1159580);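 also: tested at 20 µM; growth read once vehicle control cultures reached saturation at 30 °C; 1 = growth at the plate median or of vehicle wells; lower values mean less growth of the strain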
Conditions: growth OD

Measured: normalized growth

COc1ccc(-c2oc3cc(O[C@H]4O[C@H](CO)[C@@H](O)[C@H](O)[C@H]4O)c(OC)c(O)c3c(=O)c2OC)cc1O
inactive: S. cerevisiae deletion strains, locus YAL013W, strain DEP1, hits give low values 1.02 | S. cerevisiae deletion strains, locus YAL021C, strain ccr4, hits give low values 1.01 | S. cerevisiae deletion strains, locus YAL026C, strain drs2, hits give low values 0.996 | S. cerevisiae deletion strains, locus YAL030W, strain snc1, hits give low values 1 | S. cerevisiae deletion strains, locus YBL061C, strain skt5, hits give low values 0.996 | S. cerevisiae deletion strains, locus YBR009C, strain hhf1, hits give low values 0.997 | S. cerevisiae deletion strains, locus YBR021W, strain FUR4, hits give low values 1 | S. cerevisiae deletion strains, locus YBR023C, strain chs3, hits give low values 0.992 | S. cerevisiae deletion strains, locus YBR171W, strain sec66, hits give low values 0.99 | S. cerevisiae deletion strains, locus YBR229C, strain ROT2, hits give low values 1 | S. cerevisiae deletion strains, locus YBR231C, strain swc5, hits give low values 0.99 | S. cerevisiae deletion strains, locus YBR279W, strain paf1, hits give low values 1 | S. cerevisiae deletion strains, locus YCL011C, strain gbp2, hits give low values 1 | S. cerevisiae deletion strains, locus YCL016C, strain dcc1, hits give low values 1 | S. cerevisiae deletion strains, locus YCL029C, strain bik1, hits give low values 0.969 | S. cerevisiae deletion strains, locus YCL061C, strain MRC1, hits give low values 0.998 | S. cerevisiae deletion strains, locus YCL069W, strain vba3, hits give low values 0.999 | S. cerevisiae deletion strains, locus YCR088W, strain abp1, hits give low values 0.996 | S. cerevisiae deletion strains, locus YDL005C, strain med2, hits give low values 1.01 | S. cerevisiae deletion strains, locus YDL035C, strain GPR1, hits give low values 0.991 | S. cerevisiae deletion strains, locus YDL040C, strain nat1, hits give low values 0.994 | S. cerevisiae deletion strains, locus YDL074C, strain BRE1, hits give low values 0.925 | S. cerevisiae deletion strains, locus YDL101C, strain DUN1, hits give low values 0.997 | S. cerevisiae deletion strains, locus YDL134C, strain PPH21, hits give low values 0.982 | S. cerevisiae deletion strains, locus YDL185W, strain tfp1, hits give low values 0.984 | S. cerevisiae deletion strains, locus YDL192W, strain arf1, hits give low values 0.961 | S. cerevisiae deletion strains, locus YDR001C, strain nth1, hits give low values 1 | S. cerevisiae deletion strains, locus YDR069C, strain doa4, hits give low values 1 | S. cerevisiae deletion strains, locus YDR101C, strain arx1, hits give low values 0.97 | S. cerevisiae deletion strains, locus YDR137W, strain rgp1, hits give low values 0.905 | S. cerevisiae deletion strains, locus YDR159W, strain sac3, hits give low values 1 | S. cerevisiae deletion strains, locus YDR162C, strain NBP2, hits give low values 0.983 | S. cerevisiae deletion strains, locus YDR195W, strain ref2 1.01 | S. cerevisiae deletion strains, locus YDR297W, strain sur2, hits give low values 0.989 | S. cerevisiae deletion strains, locus YDR318W, strain mcm21, hits give low values 0.962 | S. cerevisiae deletion strains, locus YDR334W, strain swr1, hits give low values 0.996 | S. cerevisiae deletion strains, locus YDR335W, strain msn5, hits give low values 1 | S. cerevisiae deletion strains, locus YDR388W, hits give low values 0.971 | S. cerevisiae deletion strains, locus YDR392W, strain spt3, hits give low values 0.897 | S. cerevisiae deletion strains, locus YDR502C, strain sam2, hits give low values 0.956 | S. cerevisiae deletion strains, locus YEL003W, strain gim4, hits give low values 0.996 | S. cerevisiae deletion strains, locus YEL037C, strain rad23, hits give low values 0.994 | S. cerevisiae deletion strains, locus YEL061C, strain CIN8 (second series), hits give low values 1 | S. cerevisiae deletion strains, locus YEL061C, strain CIN8, hits give low values 0.981 | S. cerevisiae deletion strains, locus YER015W, strain faa2, hits give low values 1.01 | S. cerevisiae deletion strains, locus YER016W, strain bim1, hits give low values 0.997 | S. cerevisiae deletion strains, locus YER110C, hits give low values 0.964 | S. cerevisiae deletion strains, locus YER111C, strain swi4, hits give low values 1 | S. cerevisiae deletion strains, locus YER155C, strain BEM2 (second series), hits give low values 0.998 | S. cerevisiae deletion strains, locus YER155C, strain BEM2, hits give low values 1.01 | S. cerevisiae deletion strains, locus YER167W, strain BCK2, hits give low values 0.999 | S. cerevisiae deletion strains, locus YFR010W, strain ubp6, hits give low values 1 | S. cerevisiae deletion strains, locus YGL078C, strain dbp3, hits give low values 0.975 | S. cerevisiae deletion strains, locus YGL086W, strain mad1, hits give low values 0.97 | S. cerevisiae deletion strains, locus YGL167C, strain pmr1, hits give low values 0.994 | S. cerevisiae deletion strains, locus YGL173C, strain kem1, hits give low values 0.989 | S. cerevisiae deletion strains, locus YGL227W, strain vid30, hits give low values 0.996 | S. cerevisiae deletion strains, locus YGL240W, strain doc1, hits give low values 1.01 | S. cerevisiae deletion strains, locus YGL248W, strain PDE1, hits give low values 0.984 | S. cerevisiae deletion strains, locus YGL253W, strain hxk2, hits give low values 1 | S. cerevisiae deletion strains, locus YGR078C, strain PAC10, hits give low values 0.959 | S. cerevisiae deletion strains, locus YGR135W, strain pre9, hits give low values 0.949 | S. cerevisiae deletion strains, locus YGR229C, strain SMI1, hits give low values 0.956 | S. cerevisiae deletion strains, locus YGR252W, strain gcn5, hits give low values 0.891 | S. cerevisiae deletion strains, locus YHR013C, strain ard1, hits give low values 1.01 | S. cerevisiae deletion strains, locus YHR027C, strain rpn1, hits give low values 1.01 | S. cerevisiae deletion strains, locus YHR030C, strain SLT2, hits give low values 1 | S. cerevisiae deletion strains, locus YHR079C, strain IRE1 (second series), hits give low values 0.99 | S. cerevisiae deletion strains, locus YHR094C, strain hxt1, hits give low values 0.981 | S. cerevisiae deletion strains, locus YHR129C, strain ARP1, hits give low values 0.969 | S. cerevisiae deletion strains, locus YHR142W, strain chs7, hits give low values 0.985 | S. cerevisiae deletion strains, locus YHR200W, strain rpn10, hits give low values 0.953 | S. cerevisiae deletion strains, locus YIL066C, strain RNR3, hits give low values 0.98 | S. cerevisiae deletion strains, locus YIL073C, strain SPO22, hits give low values 0.971 | S. cerevisiae deletion strains, locus YIL125W, strain kgd1, hits give low values 0.981 | S. cerevisiae deletion strains, locus YIR030C, strain dcg1, hits give low values 0.982 | S. cerevisiae deletion strains, locus YJL092W, strain hpr5, hits give low values 1 | S. cerevisiae deletion strains, locus YJL095W, strain BCK1 (second series), hits give low values 0.992 | S. cerevisiae deletion strains, locus YJL095W, strain BCK1, hits give low values 0.916 | S. cerevisiae deletion strains, locus YJL115W, strain asf1, hits give low values 1 | S. cerevisiae deletion strains, locus YJL129C, strain trk1, hits give low values 0.935 | S. cerevisiae deletion strains, locus YJL134W, strain LCB3, hits give low values 0.995 | S. cerevisiae deletion strains, locus YJL154C, strain vps35, hits give low values 1.01 | S. cerevisiae deletion strains, locus YJL164C, strain tpk1, hits give low values 0.992 | S. cerevisiae deletion strains, locus YJL166W, strain qcr8, hits give low values 1 | S. cerevisiae deletion strains, locus YJL168C, strain set2, hits give low values 0.977 | S. cerevisiae deletion strains, locus YJL187C, strain SWE1 (second series), hits give low values 0.965 | S. cerevisiae deletion strains, locus YJL187C, strain SWE1, hits give low values 1.01 | S. cerevisiae deletion strains, locus YJR043C, strain POL32, hits give low values 0.982 | S. cerevisiae deletion strains, locus YKL009W, strain mrt4, hits give low values 0.965 | S. cerevisiae deletion strains, locus YKL068W, hits give low values 0.99 | S. cerevisiae deletion strains, locus YKL085W, strain MDH1 (second series), hits give low values 0.994 | S. cerevisiae deletion strains, locus YKL085W, strain MDH1, hits give low values 0.994 | S. cerevisiae deletion strains, locus YKL160W, strain elf1, hits give low values 0.992 | S. cerevisiae deletion strains, locus YKR001C, strain vps1, hits give low values 1 | S. cerevisiae deletion strains, locus YKR026C, strain gcn3, hits give low values 0.995 | S. cerevisiae deletion strains, locus YKR091W, strain srl3, hits give low values 1 | S. cerevisiae deletion strains, locus YLL001W, strain dnm1, hits give low values 0.994 | S. cerevisiae deletion strains, locus YLL026W, hits give low values 0.995 | S. cerevisiae deletion strains, locus YLL041C, strain sdh2, hits give low values 1 | S. cerevisiae deletion strains, locus YLR027C, strain aat2, hits give low values 1.01 | S. cerevisiae deletion strains, locus YLR039C, strain RIC1, hits give low values 0.989 | S. cerevisiae deletion strains, locus YLR058C, strain SHM2, hits give low values 0.989 | S. cerevisiae deletion strains, locus YLR102C, strain apc9, hits give low values 0.968 | S. cerevisiae deletion strains, locus YLR221C, strain rsa3, hits give low values 0.997 | S. cerevisiae deletion strains, locus YLR258W, strain gsy2, hits give low values 1 | S. cerevisiae deletion strains, locus YLR262C, strain YPT6 (second series), hits give low values 0.951 | S. cerevisiae deletion strains, locus YLR262C, strain YPT6, hits give low values 0.979 | S. cerevisiae deletion strains, locus YLR268W, strain sec22, hits give low values 0.955 | S. cerevisiae deletion strains, locus YLR320W, strain mms22, hits give low values 0.993 | S. cerevisiae deletion strains, locus YLR330W, strain CHS5, hits give low values 1.01 | S. cerevisiae deletion strains, locus YLR342W, strain FKS1 (second series), hits give low values 0.983 | S. cerevisiae deletion strains, locus YLR342W, strain FKS1, hits give low values 0.995 | S. cerevisiae deletion strains, locus YLR357W, strain rsc2, hits give low values 0.985 | S. cerevisiae deletion strains, locus YLR370C, strain arc18, hits give low values 0.989 | S. cerevisiae deletion strains, locus YLR371W, strain rom2, hits give low values 0.979 | S. cerevisiae deletion strains, locus YLR384C, strain iki3, hits give low values 1.01 | S. cerevisiae deletion strains, locus YLR418C, strain cdc73, hits give low values 0.877 | S. cerevisiae deletion strains, locus YML016C, strain PPZ1, hits give low values 0.994 | S. cerevisiae deletion strains, locus YML032C, strain rad52, hits give low values 0.969 | S. cerevisiae deletion strains, locus YML120C, strain ndi1, hits give low values 0.998 | S. cerevisiae deletion strains, locus YML124C, strain tub3, hits give low values 0.981 | S. cerevisiae deletion strains, locus YMR058W, strain fet3, hits give low values 0.998 | S. cerevisiae deletion strains, locus YMR078C, strain ctf18, hits give low values 0.976 | S. cerevisiae deletion strains, locus YMR125W, strain sto1, hits give low values 0.995 | S. cerevisiae deletion strains, locus YMR129W, hits give low values 0.998 | S. cerevisiae deletion strains, locus YMR205C, strain PFK2, hits give low values 0.981 | S. cerevisiae deletion strains, locus YMR223W, strain ubp8, hits give low values 0.977 | S. cerevisiae deletion strains, locus YMR231W, strain pep5, hits give low values 0.995 | S. cerevisiae deletion strains, locus YMR307W, strain GAS1, hits give low values 0.92 | S. cerevisiae deletion strains, locus YNL067W, strain RPL9B, hits give low values 0.98 | S. cerevisiae deletion strains, locus YNL071W, strain lat1, hits give low values 1.01 | S. cerevisiae deletion strains, locus YNL209W, strain ssb2, hits give low values 0.998 | S. cerevisiae deletion strains, locus YNL233W, strain BNI4, hits give low values 0.977 | S. cerevisiae deletion strains, locus YNL248C, strain rpa49, hits give low values 1 | S. cerevisiae deletion strains, locus YNL250W, strain rad50, hits give low values 0.974 | S. cerevisiae deletion strains, locus YNL271C, strain bni1, hits give low values 0.978 | S. cerevisiae deletion strains, locus YNL298W, strain CLA4, hits give low values 0.963 | S. cerevisiae deletion strains, locus YNL307C, strain MCK1, hits give low values 0.928 | S. cerevisiae deletion strains, locus YNL322C, strain KRE1 (second series), hits give low values 0.999 | S. cerevisiae deletion strains, locus YNL322C, strain KRE1, hits give low values 0.985 | S. cerevisiae deletion strains, locus YNR049C, strain mso1, hits give low values 1 | S. cerevisiae deletion strains, locus YNR052C, strain pop2, hits give low values 0.948 | S. cerevisiae deletion strains, locus YOL012C, strain htz1 0.832 | S. cerevisiae deletion strains, locus YOL147C, strain pex11, hits give low values 0.962 | S. cerevisiae deletion strains, locus YOR001W, strain rrp6, hits give low values 1.02 | S. cerevisiae deletion strains, locus YOR061W, strain CKA2, hits give low values 0.993 | S. cerevisiae deletion strains, locus YOR069W, strain VPS5, hits give low values 0.997 | S. cerevisiae deletion strains, locus YOR070C, strain gyp1, hits give low values 1.02 | S. cerevisiae deletion strains, locus YOR080W, strain dia2, hits give low values 0.999 | S. cerevisiae deletion strains, locus YOR083W, strain WHI5, hits give low values 1 | S. cerevisiae deletion strains, locus YOR106W, strain vam3, hits give low values 1 | S. cerevisiae deletion strains, locus YOR136W, strain idh2, hits give low values 0.986 | S. cerevisiae deletion strains, locus YOR144C, strain elg1, hits give low values 0.968 | S. cerevisiae deletion strains, locus YOR184W, strain ser1, hits give low values 0.944 | S. cerevisiae deletion strains, locus YOR265W, strain rbl2, hits give low values 0.993 | S. cerevisiae deletion strains, locus YOR270C, strain vph1, hits give low values 0.987 | S. cerevisiae deletion strains, locus YOR290C, strain snf2, hits give low values 0.984 | S. cerevisiae deletion strains, locus YOR316C, strain cot1, hits give low values 0.974 | S. cerevisiae deletion strains, locus YPL051W, strain arl3, hits give low values 0.998 | S. cerevisiae deletion strains, locus YPL078C, strain atp4, hits give low values 1.01 | S. cerevisiae deletion strains, locus YPL106C, strain sse1, hits give low values 0.995 | S. cerevisiae deletion strains, locus YPL240C, strain hsp82, hits give low values 1 | S. cerevisiae deletion strains, locus YPR119W, strain clb2, hits give low values 0.978 | S. cerevisiae deletion strains, locus YPR141C, strain kar3, hits give low values 0.977 | S. cerevisiae deletion strains, locus YPR163C, strain tif3, hits give low values 0.933 | S. cerevisiae deletion strains, locus YPR167C, strain met16, hits give low values 0.978 | S. cerevisiae deletion strains, strain wtn01, hits give low values 0.971 | S. cerevisiae strains, strain wild type, hits give low values 0.993
